target: ETFA; test: pooled miR-30 sensor sort-seq; sequence = guide strand; details: shRNA
Further: reference of the scale not given here.

| Sequence | sensor-assay potency score (higher = more potent) |
| --- | --- |
| TAATTGAACTGCTTCTGAGTTG | -0.401 |
| TTAGCTCTGGTCGATCACTTTT | -1.24 |
| TTTCTCATCACACTTCACTGTA | 0.00115 |
| TTCTCATCACACTTCACTGTAC | -0.442 |
| TGTGTAATTGAACTGCTTCTGA | 0.237 |
| TTTCTGGTCAAGCCACTCTGAT | -1.17 |
| TAAATCTGCAACTATTCCATAA | -0.957 |
| TTGATTGCAATGATGTCAGAAA | -0.689 |
| TCCAACTTGCATGTCATTGGGA | -0.493 |
| TATTCCATAATCTGCCACTTGG | -0.476 |
| TCTTGCTGTCTTTCATCCCAGC | -0.987 |
| TTGATGCCTTTTCTGAACTGGC | -0.864 |
| TTTCACTTTCTCATCACACTTC | 0.639 |
| TATAATACCCACAAATATCTGT | 0.241 |
| TAGCTCTGGTCGATCACTTTTT | -1 |
| TAAATAGTTCTCACAAATGTGT | -0.288 |
| TGAACTGCTTCTGAGTTGCCAA | -0.648 |
| TTTACAGAGATCTTGTGCCACC | -0.57 |
| TGTAATTGAACTGCTTCTGAGT | -0.4 |
| TAGTTCTCACAAATGTGTCAGG | -0.609 |
| TTTCTGAACTGGCACTACCGCC | -0.966 |
| TTATGAAATGTAGCTCTCCATG | -1.39 |

Source: the OligoGym collection
